Measured values taken from PubChem BioAssay (Tox21).
Inconclusive results are not listed. Active and inactive are the calls of the source. Unless noted, calls follow the shape of the full dose curve.

Legend:
[1] = Nuclear factor erythroid 2-related factor 2/antioxidant responsive element (Nrf2/ARE) small molecule agonists: qHTS cell viability counter screen in human keratinocytes (AID 1919968; active = well fitted curve in the direction sought with a large enough effect in the repeat runs; an effect the other way counts as inactive or inconclusive; also: nearly all actives have a fitted effect of over 55% in size)
Method in brief: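 Cells of the KeratinoSens line were plated at 1,500 per well and left for 5 h before compound transfer from DMSO stocks. After a 23 h incubation (37 C, 5% CO2), CellTiter-Fluor was added. Signal was taken as fluorescence intensity 1 h later.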

[2] = target: Gonadotropin-releasing hormone receptor (Homo sapiens) (UniProt P30968); experiment: Human gonadotropin-releasing hormone receptor (GnRHR) small molecule agonists, calcium flux assay in GnRHR-HEK293 cells (AID 1920063); also: nearly all actives have a fitted effect of over 35% in size
Sequence of Gonadotropin-releasing hormone receptor (Homo sapiens) (P30968 whole entry, looked up): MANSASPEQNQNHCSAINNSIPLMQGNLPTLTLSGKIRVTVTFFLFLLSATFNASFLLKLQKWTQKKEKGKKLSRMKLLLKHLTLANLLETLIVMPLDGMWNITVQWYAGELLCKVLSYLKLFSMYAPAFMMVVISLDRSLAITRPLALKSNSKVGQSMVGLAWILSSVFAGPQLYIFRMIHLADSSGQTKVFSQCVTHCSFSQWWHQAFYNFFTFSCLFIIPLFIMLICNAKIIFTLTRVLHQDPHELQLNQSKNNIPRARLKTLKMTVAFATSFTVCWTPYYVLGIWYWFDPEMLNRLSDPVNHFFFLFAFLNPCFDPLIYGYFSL
Method in brief: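 Compounds dissolved in DMSO are pin-transferred onto dye-loaded GnRHR-HEK293 cells, which were seeded 18 h before at 37 C/5% CO2. Calcium signal is read as fluorescence intensity at 1 s intervals for 3 min.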

[3] = target: KiSS-1 receptor (Homo sapiens) (UniProt Q969F8); experiment: Human kisspeptin (KISS1R) small molecule agonists, calcium flux assay in KISS1R-HEK293 cells (AID 1920064; active = well fitted curve in the direction sought with a large enough effect in the repeat runs; an effect the other way counts as inactive or inconclusive)
Sequence of KiSS-1 receptor (Homo sapiens) (Q969F8 whole entry, looked up): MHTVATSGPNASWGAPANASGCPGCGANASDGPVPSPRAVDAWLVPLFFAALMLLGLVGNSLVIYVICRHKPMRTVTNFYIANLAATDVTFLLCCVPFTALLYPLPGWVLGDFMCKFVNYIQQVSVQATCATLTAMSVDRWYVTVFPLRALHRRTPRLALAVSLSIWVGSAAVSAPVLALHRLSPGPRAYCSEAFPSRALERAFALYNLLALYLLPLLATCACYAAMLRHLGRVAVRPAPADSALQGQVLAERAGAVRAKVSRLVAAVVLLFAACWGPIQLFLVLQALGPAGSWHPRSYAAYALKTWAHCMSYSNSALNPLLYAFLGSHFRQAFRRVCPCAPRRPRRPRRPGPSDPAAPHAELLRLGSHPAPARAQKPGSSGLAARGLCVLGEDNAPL
Method in brief: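 Cell line: HEK293, stable human KISS1R. Dye loading 1 h at 37 C after 18 h culture. Read: kinetic fluorescence, 480/540 nm, 3 min at 1 s intervals.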

[4] = G protein-coupled receptor (GPCR) small molecule agonists, calcium flux assay: HEK293 wild type cell line counter screen (AID 1920065)
Method in brief: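 Tox21 10K compounds, 15 concentrations each in triplicate, pin-transferred in DMSO onto dye-loaded cells; kinetic read at 480/540 nm for 3 min, 1 s intervals.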

[5] = p53 small molecule agonists, cell-based qHTS assay with human liver microsomes (AID 1963577);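 also: p53 response element beta-lactamase reporter cells with liver microsomes plus NADPH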
Method in brief: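 In this qHTS, p53 response-element beta-lactamase cells receive test compound together with a microsome/NADPH activating system (0.5 mg/mL final each) and are incubated 16 h at 37 C before LiveBLAzer fluorescence detection.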

[6] = p53 small molecule agonists, cell-based qHTS assay with rat liver microsomes (AID 1963578)
Method in brief: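 Agonist mode in p53RE-bla reporter cells, with compounds co-incubated 16 h at 37 C alongside 0.5 mg/mL rat liver microsomes and 0.5 mg/mL NADPH (final), followed by a 2 h LiveBLAzer detection step.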

[7] = p53 small molecule agonists, cell-based qHTS assay with human liver microsomes: qHTS cell viability counter screen (AID 1963579); also: nearly all actives have a fitted effect of over 45% in size
Method in brief: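 Metabolically activated exposure: compounds, human liver microsomes and NADPH (0.5 mg/mL final apiece) were added to p53RE-bla cells seeded 5 h earlier, left 16 h at 37 C, and then assessed for viability by CellTiter-Glo luminescence.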

[8] = p53 small molecule agonists, cell-based qHTS assay with rat liver microsomes: qHTS cell viability counter screen (AID 1963580); also: nearly all actives have a fitted effect of over 45% in size
Method in brief: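 Luminescent ATP readout (CellTiter-Glo, 30 min at room temperature) reports viability of p53RE-bla HCT-116 cells after 16 h at 37 C with test compounds under metabolic activation by rat liver microsomes and NADPH at 0.5 mg/mL final each.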

[9] = p53 small molecule agonists, cell-based qHTS assay: qHTS cell viability counter screen (AID 1963581); also: nearly all actives have a fitted effect of over 45% in size
Method in brief: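 ATP content measured by luminescence in HCT-116 p53RE-bla cells treated 16 h at 37 C, same wells as the reporter screen.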

[10] = target: 5-hydroxytryptamine receptor 2A (Homo sapiens) (UniProt P28223); experiment: 5-hydroxytryptamine receptor 2A (HTR2A) small molecule antagonists, cell-based qHTS assay (AID 1963586); also: nearly all actives have a fitted effect of over 45% in size
Sequence of 5-hydroxytryptamine receptor 2A (Homo sapiens) (P28223 whole entry, looked up): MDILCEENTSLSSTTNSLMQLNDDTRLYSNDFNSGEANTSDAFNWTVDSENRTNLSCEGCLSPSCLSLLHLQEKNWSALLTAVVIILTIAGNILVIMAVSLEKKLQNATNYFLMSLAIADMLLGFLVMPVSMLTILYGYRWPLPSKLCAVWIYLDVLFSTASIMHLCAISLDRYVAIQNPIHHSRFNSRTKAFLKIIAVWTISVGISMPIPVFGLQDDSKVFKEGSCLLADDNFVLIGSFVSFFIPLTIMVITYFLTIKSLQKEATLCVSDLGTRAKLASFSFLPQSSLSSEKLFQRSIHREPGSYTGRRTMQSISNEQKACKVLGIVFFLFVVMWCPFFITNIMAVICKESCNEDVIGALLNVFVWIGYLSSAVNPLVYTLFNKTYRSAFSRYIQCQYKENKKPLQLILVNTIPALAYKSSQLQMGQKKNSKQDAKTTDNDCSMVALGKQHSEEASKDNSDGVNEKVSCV
Method in brief: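 CHO cells stably expressing human HTR2A were plated for 18 h at 37 C, then loaded with calcium dye for 1 h. Compounds were preincubated 5 min at room temperature before DOI (4 nM solution) was added. Kinetic fluorescence was read for 3 min.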

[11] = target: 5-hydroxytryptamine receptor 2A (Homo sapiens) (UniProt P28223); experiment: 5-hydroxytryptamine receptor 2A (HTR2A) small molecule agonists, cell-based qHTS assay (AID 1963587); also: nearly all actives have a fitted effect of over 30% in size
Method in brief: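 HTR2A-CHO cells, plated 18 h at 37 C/5% CO2, dye-loaded 1 h at 37 C; compounds in DMSO added by pin tool (agonist mode). Intracellular calcium flux read as kinetic fluorescence on FDSS over 2 min at 1 s intervals.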

[12] = target: Muscarinic acetylcholine receptor M1 (Homo sapiens) (UniProt P11229); experiment: Cholinergic receptor muscarinic 1 (CHRM1) small molecule antagonists, cell-based qHTS assay (AID 1963588); also: nearly all actives have a fitted effect of over 40% in size
Sequence of Muscarinic acetylcholine receptor M1 (Homo sapiens) (P11229 whole entry, looked up): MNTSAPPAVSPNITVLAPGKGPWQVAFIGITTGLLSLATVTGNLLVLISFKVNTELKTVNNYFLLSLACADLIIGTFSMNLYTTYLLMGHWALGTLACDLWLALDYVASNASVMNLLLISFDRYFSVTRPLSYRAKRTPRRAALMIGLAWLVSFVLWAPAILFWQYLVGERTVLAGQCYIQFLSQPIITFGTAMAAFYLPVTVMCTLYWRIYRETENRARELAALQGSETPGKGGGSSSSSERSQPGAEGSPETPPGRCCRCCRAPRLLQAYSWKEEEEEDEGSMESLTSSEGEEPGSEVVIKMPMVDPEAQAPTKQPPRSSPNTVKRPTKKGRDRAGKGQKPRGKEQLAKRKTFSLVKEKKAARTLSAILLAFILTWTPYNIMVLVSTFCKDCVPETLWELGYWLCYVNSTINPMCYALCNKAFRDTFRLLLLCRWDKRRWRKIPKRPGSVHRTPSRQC
Method in brief: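 Compounds were tested at 15 concentrations in three independent runs. Dye-loaded CHRM1-CHO cells were exposed 5 min at room temperature before stimulation by acetylcholine added at 50nM. Intracellular calcium was read kinetically on FDSS for 3 min.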

[13] = target: Muscarinic acetylcholine receptor M1 (Homo sapiens) (UniProt P11229); experiment: Cholinergic receptor muscarinic 1 (CHRM1) small molecule agonists, cell-based qHTS assay (AID 1963589); also: nearly all actives have a fitted effect of over 35% in size
Method in brief: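 Homogeneous fluorescence calcium flux, agonist mode. Human M1-expressing CHO cells; compound dosed at 15 concentrations, three independent runs; signal sampled every 1 sec.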

[14] = cAMP Responsive Elements (CRE) small molecule agonists, cell-based qHTS assay (AID 1963590)
Method in brief: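 HEK 293T cells stably bearing CRE-bla were plated at 2,000 cells per well and rested 18 h. Compounds, positive controls or DMSO were added for 3 h at 37 C. LiveBLAzer B/G substrate was then loaded for 2 h at room temperature.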

[15] = cAMP Responsive Elements (CRE) small molecule antagonists, cell-based qHTS assay (AID 1963591; active = well fitted inhibition curve with a large enough effect in the signal ratio in the repeat runs, not every such curve was filed as active; the % refers to the signal ratio)
Method in brief: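 First, CRE-bla HEK293T cells settled 18 h at 37 C. Next, compound and 0.25 uM final NKH477 were applied for 3 h. Last, LiveBLAzer B/G substrate was loaded for 2 h at room temperature.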

[16] = target: Beta-2 adrenergic receptor (Homo sapiens) (UniProt P07550); experiment: Adrenergic beta2 receptor (ADRB2) small molecule antagonists, cell-based qHTS assay (AID 1963592); also: series mostly up to about 92 µM; nearly all actives have a fitted effect of over 50% in size
Sequence of Beta-2 adrenergic receptor (Homo sapiens) (P07550 whole entry, looked up): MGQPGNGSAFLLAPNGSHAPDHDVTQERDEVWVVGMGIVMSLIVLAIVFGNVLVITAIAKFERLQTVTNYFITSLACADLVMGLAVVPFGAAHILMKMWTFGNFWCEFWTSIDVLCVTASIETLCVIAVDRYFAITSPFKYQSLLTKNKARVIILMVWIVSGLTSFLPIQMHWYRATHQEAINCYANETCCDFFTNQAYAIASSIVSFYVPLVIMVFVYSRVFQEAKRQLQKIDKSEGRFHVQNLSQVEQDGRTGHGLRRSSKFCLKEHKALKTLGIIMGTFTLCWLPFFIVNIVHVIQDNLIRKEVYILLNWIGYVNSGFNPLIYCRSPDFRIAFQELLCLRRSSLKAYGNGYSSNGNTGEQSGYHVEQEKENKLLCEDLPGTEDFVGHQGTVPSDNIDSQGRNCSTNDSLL
Method in brief: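 Assay format: CHO-ADRB2 cells, 18-20hr seeding at 37C/5% CO2, then compound plus 1nM isoproterenol agonist mix for 0.5hr RT. Homogeneous time-resolved fluorescence cAMP detection after 1hr, expressed as 665/615 nm ratio.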

[17] = target: D(2) dopamine receptor (Homo sapiens) (UniProt P14416); experiment: Dopamine D2 receptor (DRD2) small molecule agonists, cell-based qHTS assay (AID 1963594); also: nearly all actives have a fitted effect of over 35% in size
Sequence of D(2) dopamine receptor (Homo sapiens) (P14416 whole entry, looked up): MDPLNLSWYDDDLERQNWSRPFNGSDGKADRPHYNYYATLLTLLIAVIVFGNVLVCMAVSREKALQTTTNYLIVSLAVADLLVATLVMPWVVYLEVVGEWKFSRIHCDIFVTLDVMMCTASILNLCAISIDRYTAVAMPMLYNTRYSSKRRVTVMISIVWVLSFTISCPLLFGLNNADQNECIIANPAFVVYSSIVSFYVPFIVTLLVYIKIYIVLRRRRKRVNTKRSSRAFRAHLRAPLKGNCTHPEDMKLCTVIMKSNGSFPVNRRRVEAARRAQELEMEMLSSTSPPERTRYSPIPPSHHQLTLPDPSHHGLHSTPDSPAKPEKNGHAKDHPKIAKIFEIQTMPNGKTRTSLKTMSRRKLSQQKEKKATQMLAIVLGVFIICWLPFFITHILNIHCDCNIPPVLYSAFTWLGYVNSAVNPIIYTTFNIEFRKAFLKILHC
Method in brief: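 HEK293 cells stably expressing DRD2 were cultured 24 h at 37 C, then given Ro20-1724 (0.1 mM final) and compounds for 10 min at room temperature. NKH477 (200nM) was then added for 30 min. cAMP was read by HTRF.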

[18] = target: D(2) dopamine receptor (Homo sapiens) (UniProt P14416); experiment: Dopamine D2 receptor (DRD2) small molecule antagonists, cell-based qHTS assay (AID 1963595; active = well fitted inhibition curve with a large enough effect in the signal ratio in the repeat runs, with a control signal flat; the % refers to the signal ratio)
Method in brief: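 Antagonist mode in DRD2-HEK293 cells: after compound addition with 0.1 mM Ro20-1724, cells received quinpirole (12 nM) and NKH477 (200 nM) for 30 min at room temperature; HTRF cAMP read after 1 h detection.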

[19] = p53 small molecule agonists, cell-based qHTS assay (AID 1963582; active = well fitted activation curve with a large enough effect in the signal ratio in the repeat runs, not every such curve was filed as active; the % refers to the signal ratio)
Method in brief: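 16 h compound exposure (37 C) of p53 response element–bla cells, preceded by 5 h recovery at 37 C/5% CO2; read-out via LiveBLAzer B/G FRET substrate, 2 h RT, fluorescence intensity.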

Measured: Potency

Clc1ccc(C(Cl)(Cl)Cl)cc1Cl
not listed: [19]
inactive: all other assays above

O=C1C[C@@H]2OCC=C3CN4CC[C@]56c7ccccc7N1[C@H]5[C@H]2[C@H]3C[C@H]46
not listed: [10] | [11] | [12] | [13]
inactive: all other assays above

CCOc1cccc(C2(N3CCN(c4ccccc4)CC3)CCC(C)CC2)c1 (configuration not stated)
not listed: [12]
inactive: all other assays above

CCOC(=O)N(C)C(=O)CSP(=S)(OCC)OCC
not listed: [12] | [15] | [17]
inactive: all other assays above

O=C1CC[C@@]2(O)[C@H]3Cc4ccc(O)c5c4[C@@]2(CCN3CC2CC2)[C@H]1O5
not listed: [10] | [11] | [12] | [13] | [14]
inactive: all other assays above

C[C@]12Cc3nonc3C[C@@H]1CC[C@@H]1[C@@H]2CC[C@@]2(C)[C@H]1CC[C@]2(C)O
not listed: [11] | [14] | [15] | [16] | [18]
inactive: all other assays above

c1coc(-c2nc3ccccc3[nH]2)c1
not listed: [13] | [16]
inactive: all other assays above
